# The campaign covered roughly 69,000 compounds. About 8,600 (12%) showed an effect of 50% or more. For the sample, strong results were picked, then their nearest neighbours and some compounds at random.
# Tested on: Plasmodium berghei
# Assay: Screen against P. berghei liver stage (PbLuc), transformed with Luciferase, at 10uM
# Format: functional, HepG2
# Conditions: tested at 10 uM
row,SMILES,INHIBITION [%]
1,O=C1COc2cc(C(=O)NS(=O)(=O)c3cccc(Cl)c3)ccc2N1,47
2,CN(C)c1ccc(C2CCN(c3cnccn3)CC2)nc1,1.93
3,Cc1nc(C)c(CC(=O)NCc2ccc(F)cc2)s1,-2.39
4,C=C(C)CN1CCN(Cc2cnc(-c3ccccc3C)nc2)CC1,9.93
5,COCCC(=O)N1CCCC1c1nccnc1Nc1ncccn1 (stereo not drawn),33.7
6,COC[C@@H]1CCC[C@]12CN(S(=O)(=O)c1cccs1)CCO2,54.1
7,CN1CCN(C(=O)Cn2nc(C(F)(F)F)c(Br)c2C2CC2)CC1,16.5
8,CC(C)Cn1cc2nc(N)[nH]cc-2c1=O,29.2
9,NC(=O)CC1CCCN(C(=O)NCC2(c3cccs3)CCCC2)C1 (stereo not drawn),-9.51
10,CCS(=O)(=O)N1Cc2c(Cn3ccnc3)nn(C)c2C1,26.5
11,O=C1CCC(=O)c2oc3ccc(Cl)cc3c2N1,34.2
12,CCCc1noc(C(C)N2CCN(c3ccc(C#N)cn3)CC2)n1 (stereo not drawn),5.23
13,O=C(NC[C@@H]1CCCO1)c1cc(Br)cnc1N1CCCCC1,20.4
14,CCCn1cnnc1CN(C)C(=O)C1CCCN(C2CCN(C)CC2)C1 (stereo not drawn),-21.3
15,Cc1cc2c(N)nc(=O)n(CC(=O)Nc3ccccc3)c2s1,1.45
16,Cc1noc(C)c1C(=O)NCc1ccc(N2CCOCC2)nc1,5.03
17,Cn1cc(CN2C[C@@H]3COC[C@]3(CNC(=O)c3ccco3)C2)cn1,52
18,O=C(CCn1cnnc1)N1CCCC(c2ncc[nH]2)C1 (stereo not drawn),-12.2
19,CCc1noc(C2CCCCN2C(=O)c2cc(C)on2)n1 (stereo not drawn),22.6
20,Cc1nn(C)c2ncc(NC(=O)N3CCNC(=O)C3)cc12,-38
21,CN(C)C(=O)NC1COC2(CCN(Cc3ccc(Cl)c(F)c3)CC2)C1 (stereo not drawn),39.2
22,N#Cc1cccc(CN2CCCC2Cn2cccn2)c1 (stereo not drawn),-11.4

row,SMILES,INHIBITION [%]
1,CN1C(=O)CC(C(=O)O)C12CCN(c1ccc3c(n1)CCCC3)CC2 (stereo not drawn),-11.7
2,Nc1nnc(CCCNc2ncnc3c2CCN(C(=O)C2CC2)C3)s1,-45
3,CCc1cnc(CN(C)C2CCN(CCn3cc(C#N)cn3)C2)o1 (stereo not drawn),52.5
4,Cc1cc(C)c(S(N)(=O)=O)cc1C(=O)NCC1Cc2ccccc2O1 (stereo not drawn),-9.82
5,Cc1cnccc1NCCNC1CCN(CC(C)C)CC1,-58.7
6,CCC1=N[C@@]2(CC[C@@H]3CN(Cc4ccc(Cl)cc4)C[C@@H]32)C(=O)N1,35.3
7,Cc1noc(C)c1C(=O)N1CCC2(CCc3ccccc3C(=O)N2)C1 (stereo not drawn),9.925
8,CCOCC1CCN(C(=O)c2sc(C)cc2OC(F)F)CC1,0.325
9,CC(=O)Nc1ccc(-n2ccc3nc(N4CCCC4)ncc3c2=O)cc1,80.5
10,CCOC(=O)C1CC2(CCCC2)N2CCC(=O)N12 (stereo not drawn),0.284
11,Cc1cc(C)nc(C2CCN(C3CCCCC3)C2)n1 (stereo not drawn),-36.4
12,NC(=O)CSc1ccccc1NC(=O)CC1C=CCC1 (stereo not drawn),-54.9
13,COc1ccc(C2Nc3cc(Cl)ccc3C3=NCCN32)cc1O (stereo not drawn),28
14,COc1cc(-c2cnnc(NCC3CC3)n2)cc(OC)c1OC,31.7
15,CSCCc1c(-c2ccccc2)ncn1CC(C)(C)N1CCOCC1,69.3
16,NC(=O)c1cc(CC2CCCN(c3cnccn3)C2)ncn1 (stereo not drawn),-32.7
17,Cc1cc(N2CCC(C(=O)NC3CC3)CC2)nc(-c2ccncc2)n1,-0.219
18,Cn1cc(C(=O)Nc2ccc3c(c2)CN(C(=O)C2CC2)CC3)nn1,-7.25
19,CN1N=C(C(=O)N(Cc2ccco2)C2CC2)CCC1=O,19
20,NC(=O)C1CCN(C(=O)CCn2ccc3ccc(Br)cc32)CC1,10.6
21,CC(=O)N1CC2(CCCC2)c2ccccc21,7.21
22,CCc1nc(C2CCCN(C(=O)c3ccc(F)cc3)C2)no1 (stereo not drawn),27.4

row,SMILES,INHIBITION [%]
1,Cc1cc(C)c(CNc2cnn(CC(O)CN(C)C)c2)c(C)c1 (stereo not drawn),29.8
2,CCc1ccc(C(=O)N2CCCC(n3nc(C)nc3C)C2)o1 (stereo not drawn),33.73
3,CCn1ncc2c1CCCC2NCc1cccc2c1OCCO2 (stereo not drawn),18.6
4,CN(C)C(=O)N1CCC(C(=O)NCCNc2ncccc2C#N)CC1,68.8
5,CC(CNC(=O)CCCc1ccccn1)c1ccsc1 (stereo not drawn),60.2
6,CCc1cc(N2CCC3(CCCNC3=O)C2)nc(N2CCOCC2)n1 (stereo not drawn),70.3
7,Cc1cc(-c2cnc(NC3CC3)nc2-c2ccoc2)on1,3.91
8,Cc1cnc(N2CCC3(CC2)CC(N(C)Cc2ccncc2)C3)nc1,49.1
9,OC[C@H]1CCCN1c1nccc(-c2cncnc2C2CCCCC2)n1,64.9
10,CC1CCCCN1c1nc2c(c(=O)[nH]1)CCN(Cc1ccc(O)cc1)C2 (stereo not drawn),10
11,COC(=O)CNC(=O)N1CCN(c2nc3ccccc3n2C)CC1,10.7
12,O=C(c1nnn(-c2ccccc2)n1)N(CCO)CCO,-7.77
13,CCC(CN1CCCC1)n1cncc1-c1cnn(Cc2ccccc2)c1 (stereo not drawn),3.5
14,CNC(=O)[C@@H](c1ccccc1F)N1CCC[C@H]1C(=O)NC1CCOCC1,-27.5
15,CCc1nc(C(=O)N2CCCCC2)nn1-c1ccccc1Cl,12.7
16,CN(c1cccnn1)[C@@H]1CC[C@@H]2CN(Cc3cccc(C(=O)O)c3)C[C@@H]21,30.6
17,Cc1nc(CCN)cc(N2CCC(O)(c3ccccc3)C2)n1 (stereo not drawn),7.1
18,O=S1(=O)CCC(S(=O)(=O)c2cccc(S(=O)(=O)N3CCCCCC3)c2)C1 (stereo not drawn),50.2
19,CN(CCc1ccccc1)Cc1c(C2CC2)[nH]c2ncccc12,14.185
20,N#Cc1c(F)cccc1N1CCC(C(=O)Nc2nccs2)CC1,17.5
21,CCN(CC)Cc1cc(=O)n2c(n1)CN(C(=O)c1ccc[nH]1)CCC2,58.4
22,Fc1cccc(Cl)c1CNCc1ccccn1,10.7

row,SMILES,INHIBITION [%]
1,CN(CC(=O)N1CCc2[nH]c3ccccc3c2C1)CC1OCCO1,22.9
2,Cc1ccc2c(c1)CCC21CCN(C(=O)CO)CC1,10.1
3,Cn1nc(CNC(=O)C2CCC2)cc1C1CC1,-34.5
4,Cc1cc(S(=O)(=O)NC(=O)CCc2cccnc2)c(C)s1,32
5,Cc1nccn1CCN(C)C(=O)C1CCCN(C2CCOCC2)C1 (stereo not drawn),34.1
6,CC(C)(C)NC(=O)c1ccn(COc2c(Cl)cccc2Cl)n1,20.9
7,O=C(CCc1cc2n(n1)CCN(CCCn1cccc1)C2)N1CCCC1,-1.54
8,COc1ccccc1-c1ncc(CN2CCC3(CCN(C)C3)CC2)cn1,18.4
9,O=C(c1ccsc1)N1CCC2(CCN(Cc3ccccn3)C2=O)C1 (stereo not drawn),-5.08
10,CN(C)C(=O)C1CCN(C(=O)c2c[nH]c3cc(Cl)ccc23)CC1,-32.2
11,CCc1ccc(CCNc2ncnc3c2CCN(C(=O)C2CC2)C3)cc1,71.1
12,Cc1nc(C2CCCN(C(=O)c3ccnc(N(C)C)c3)C2)no1 (stereo not drawn),-27
13,CCCNC(=O)NC(=O)CN1CCN(Cc2nccn2CC)CC1,5.308
14,CC(NC(=O)NCCOc1ccc(F)c(F)c1)c1nncn1C (stereo not drawn),0.0932
15,CSCC(C)(O)CNS(=O)(=O)c1ccc(Br)cc1 (stereo not drawn),-23.5
16,Cn1cc(C2CCCN2C(=O)CCn2c(=O)oc3ccccc32)cn1 (stereo not drawn),-13.7
17,NC(=O)CN1CCC(c2csc(Nc3cnccn3)n2)CC1,33.8
18,CC(C)CN1CCS(=O)(=O)[C@@H]2CCN(S(=O)(=O)c3ccccc3)CC[C@@H]21,8.85
19,O=C1CSC(c2ccsc2)c2c(n(C3CCCC3)[nH]c2=O)N1 (stereo not drawn),63.3
20,Cc1ccc(N2CC3(COCCN(Cc4ccccn4)C3)OCC2=O)s1 (stereo not drawn),60.1
21,CCN(CC)C(C(=O)Nc1ccc2c(c1)CCC(=O)N2)c1ccccc1 (stereo not drawn),56.8
22,CN(C)CC(=O)N1C[C@H]2CCC[C@@]2(COc2ccccn2)C1,52.9

row,SMILES,INHIBITION [%]
1,O=C(NC1CC1)N1C[C@H]2CN(Cc3cccc(F)c3)C(=O)[C@H]2C1,60.2
2,O=c1cc(CN2CCCC2)nc2n1CCCN(Cc1ccoc1)C2,-19.5
3,CN1CCN(C(=O)c2csnn2)c2ccccc21,23.2
4,Cc1cnc(CN(C)C2CCCN(c3cccnn3)C2)cn1 (stereo not drawn),3.19
5,Cc1cnn(CC2CCCN2C(=O)Cc2ccc(C)nc2)c1 (stereo not drawn),17.4
6,CC1(c2[nH]ncc2C(N)=O)CCN(S(=O)(=O)c2ccccc2)CC1,11.1
7,CC(C)NC(=O)[C@@H](NC(=O)N1CCN(c2ccc(Cl)cc2)CC1)C(C)C,65.5
8,CNC(=O)c1cnc2n1CCN(Cc1cccnc1)C2,49.1
9,CS(=O)(=O)N1CCN(c2ccnc(N3CCCC3)n2)CC1,50.8
10,CC(CNC(=O)c1cccc(-n2cccn2)c1)Cn1ccnc1 (stereo not drawn),-13.6
11,CCN(CC)C(=O)CCc1nc(-c2cnn3c(C)cc(C)nc23)no1,57.7
12,Cc1cc2nc(SCC(=O)N3CCOCC3)n(CCC(C)C)c(=O)c2[nH]1,45.8
13,COCCN(C)C[C@H]1C[C@@H](CO)CN(C(=O)c2ccn(C)c(=O)c2)C1,35.5
14,Cc1nc[nH]c1CN1C[C@@H]2OCCN(c3ncccn3)[C@@H]2C1,42.7
15,CCN1CC2(CC1=O)CN(C(=O)N(C)C)CCN(S(C)(=O)=O)C2 (stereo not drawn),31.9
16,C[C@@H]1C[C@@H]2CCN(Cc3nccs3)C[C@H]2O1,40.8
17,CO[C@H]1C[C@@H](O)C12CCN(Cc1nc(C(F)(F)F)no1)CC2,41.2
18,Cc1ccc(-c2nc(CNCC3CN(C)CCO3)cs2)o1 (stereo not drawn),41.4
19,Cc1ncsc1CCN(C)C(=O)C(c1cccnc1)N1CCOCC1 (stereo not drawn),0.266
20,c1ccc(-c2nnc(C3CCCN(CC4CCCCC4)C3)o2)nc1 (stereo not drawn),7.52

# Source: ChEMBL document CHEMBL4513216, “Probing the Open Global Health Chemical Diversity Library for Multistage-Active Starting Points for Next-Generation Antimalarials” (ACS Infect Dis, 2020)
